In the assay the test system is HCI01 (cells of a triple-negative basal-like breast cancer xenograft). Nature of the assay: cell viability of combination (% of vehicle); higher = less cytotoxic. As to conditions: 1 µM; 72 h; partner dose: 10 nM. The method, then: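 PDX cells were treated for 72 h with each drug at 1 µM plus carfilzomib (10 nM; 100 nM for WHIM2). Luciferase viability is expressed as percent of vehicle.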
As to `Cc1ccc(-n2[nH]c(C)c(NN=C3C=CC=C(c4cccc(C(=O)O)c4)C3=O)c2=O)cc1C` [Eltrombopag] + CC(C)C[C@H](NC(=O)[C@H](CCc1ccccc1)NC(=O)CN1CCOCC1)C(=O)N[C@@H](Cc1ccccc1)C(=O)N[C@@H](CC(C)C)C(=O)[C@@]1(C)CO1 [Carfilzomib], the “cell viability of combination” value is 74.8.

For `COC1=C(OC)C(=O)C(CCCCCCCCCCO)=C(C)C1=O` [Idebenone] + CC(C)C[C@H](NC(=O)[C@H](CCc1ccccc1)NC(=O)CN1CCOCC1)C(=O)N[C@@H](Cc1ccccc1)C(=O)N[C@@H](CC(C)C)C(=O)[C@@]1(C)CO1 [Carfilzomib], the “cell viability of combination” value amounted to 82.8.

In the case of `Cc1cccc(CN2CCN(C(c3ccccc3)c3ccc(Cl)cc3)CC2)c1.Cl.Cl` (centres undefined) [Meclizine 2HCl] + CC(C)C[C@H](NC(=O)[C@H](CCc1ccccc1)NC(=O)CN1CCOCC1)C(=O)N[C@@H](Cc1ccccc1)C(=O)N[C@@H](CC(C)C)C(=O)[C@@]1(C)CO1 [Carfilzomib], the “cell viability of combination” value stood at 105.

`O=C(O)c1cc(O)c(O)c(O)c1` [Gallic acid] + CC(C)C[C@H](NC(=O)[C@H](CCc1ccccc1)NC(=O)CN1CCOCC1)C(=O)N[C@@H](Cc1ccccc1)C(=O)N[C@@H](CC(C)C)C(=O)[C@@]1(C)CO1 [Carfilzomib]: the “cell viability of combination” value came to 74.5.

Take `COC(=O)C1=C(C)NC(C)=C(C(=O)OC2CCCN(Cc3ccccc3)C2)C1c1cccc([N+](=O)[O-])c1.Cl` (centres undefined) [Benidipine HCl] + CC(C)C[C@H](NC(=O)[C@H](CCc1ccccc1)NC(=O)CN1CCOCC1)C(=O)N[C@@H](Cc1ccccc1)C(=O)N[C@@H](CC(C)C)C(=O)[C@@]1(C)CO1 [Carfilzomib]: the “cell viability of combination” value came out at 106.

With `CCN(CC)CCNC(=O)c1c(C)[nH]c(C=C2C(=O)Nc3ccc(F)cc32)c1C` [Sunitinib] + CC(C)C[C@H](NC(=O)[C@H](CCc1ccccc1)NC(=O)CN1CCOCC1)C(=O)N[C@@H](Cc1ccccc1)C(=O)N[C@@H](CC(C)C)C(=O)[C@@]1(C)CO1 [Carfilzomib], the “cell viability of combination” value came out at 66.

On to `COc1ccc(C[C@H](N)C(=O)N[C@@H]2[C@H](O)[C@H](n3cnc4c(N(C)C)ncnc43)O[C@@H]2CO)cc1.Cl.Cl` [Puromycin dihydrochloride] + CC(C)C[C@H](NC(=O)[C@H](CCc1ccccc1)NC(=O)CN1CCOCC1)C(=O)N[C@@H](Cc1ccccc1)C(=O)N[C@@H](CC(C)C)C(=O)[C@@]1(C)CO1 [Carfilzomib], for which the “cell viability of combination” value was 76.4.

For `CC[C@H](C)[C@H]1O[C@]2(CC[C@@H]1C)C[C@@H]1C[C@@H](C/C=C(\C)[C@@H](O[C@H]3C[C@H](OC)[C@@H](O[C@H]4C[C@H](OC)[C@@H](O)[C@H](C)O4)[C@H](C)O3)[C@@H](C)/C=C/C=C3\CO[C@@H]4[C@H](O)C(C)=C[C@@H](C(=O)O1)[C@]34O)O2` [Ivermectin] + CC(C)C[C@H](NC(=O)[C@H](CCc1ccccc1)NC(=O)CN1CCOCC1)C(=O)N[C@@H](Cc1ccccc1)C(=O)N[C@@H](CC(C)C)C(=O)[C@@]1(C)CO1 [Carfilzomib], the “cell viability of combination” value was 92.6.

With `COc1ncc(-c2ccc3nccc(-c4ccnnc4)c3c2)cc1NS(=O)(=O)c1ccc(F)cc1F` + CC(C)C[C@H](NC(=O)[C@H](CCc1ccccc1)NC(=O)CN1CCOCC1)C(=O)N[C@@H](Cc1ccccc1)C(=O)N[C@@H](CC(C)C)C(=O)[C@@]1(C)CO1 [Carfilzomib], the “cell viability of combination” value amounted to 37.6.

Take `O=C(NN=Cc1ccc([N+](=O)[O-])o1)c1ccc(O)cc1` [Nifuroxazide] + CC(C)C[C@H](NC(=O)[C@H](CCc1ccccc1)NC(=O)CN1CCOCC1)C(=O)N[C@@H](Cc1ccccc1)C(=O)N[C@@H](CC(C)C)C(=O)[C@@]1(C)CO1 [Carfilzomib]: the “cell viability of combination” value turned out to be 72.2.

For `Cn1cnc2c(F)c(Nc3ccc(Br)cc3F)c(C(=O)NOCCO)cc21` + CC(C)C[C@H](NC(=O)[C@H](CCc1ccccc1)NC(=O)CN1CCOCC1)C(=O)N[C@@H](Cc1ccccc1)C(=O)N[C@@H](CC(C)C)C(=O)[C@@]1(C)CO1 [Carfilzomib], the “cell viability of combination” value came out at 67.1.

For `CN1CCCC1CCOC(C)(c1ccccc1)c1ccc(Cl)cc1.O=C(O)C=CC(=O)O` (centres undefined) [Clemastine Fumarate] + CC(C)C[C@H](NC(=O)[C@H](CCc1ccccc1)NC(=O)CN1CCOCC1)C(=O)N[C@@H](Cc1ccccc1)C(=O)N[C@@H](CC(C)C)C(=O)[C@@]1(C)CO1 [Carfilzomib], the “cell viability of combination” value worked out at 77.2.

With `COCCn1c2c([n+](Cc3cnccn3)c1C)C(=O)c1ccccc1C2=O.[Br-]` + CC(C)C[C@H](NC(=O)[C@H](CCc1ccccc1)NC(=O)CN1CCOCC1)C(=O)N[C@@H](Cc1ccccc1)C(=O)N[C@@H](CC(C)C)C(=O)[C@@]1(C)CO1 [Carfilzomib], the “cell viability of combination” value came to 25.5.

Consider `CN1CCN(c2ccc(C(=O)/N=c3\[nH][nH]c4ccc(Cc5cc(F)cc(F)c5)cc34)c(NC3CCOCC3)c2)CC1` [Entrectinib] + CC(C)C[C@H](NC(=O)[C@H](CCc1ccccc1)NC(=O)CN1CCOCC1)C(=O)N[C@@H](Cc1ccccc1)C(=O)N[C@@H](CC(C)C)C(=O)[C@@]1(C)CO1 [Carfilzomib], for which the “cell viability of combination” value was determined as 90.7.

The values are drawn from the supplement of paper PMC6992640.
